Results filed as inconclusive are left out. Values without a mark were called inactive. Calls of active or inactive are those of the source. Calls come from the whole dose curve; as a rule, active = well fitted inhibition curve with a large enough effect; inconclusive = small, poorly fitted or top-dose-only effect; inactive = flat fitted curve, though single readings scatter.

Phospholipid hydroperoxide glutathione peroxidase GPX4 (Homo sapiens), sequence (P36969 whole entry, looked up): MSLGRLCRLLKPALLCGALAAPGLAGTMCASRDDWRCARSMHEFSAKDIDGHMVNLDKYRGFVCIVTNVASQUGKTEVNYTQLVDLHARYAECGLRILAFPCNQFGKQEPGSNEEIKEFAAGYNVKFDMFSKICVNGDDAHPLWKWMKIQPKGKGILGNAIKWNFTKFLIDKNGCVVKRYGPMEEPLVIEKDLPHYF

For this experiment, the target named is Phospholipid hydroperoxide glutathione peroxidase GPX4 (Homo sapiens) (UniProt P36969). The experiment in a line: Primary qHTS Assay for Inhibitors of Recombinant Selenoprotein Glutathione Peroxidase 4 (GPX4) (AID 1845192). Note: nearly all actives have a fitted effect of over 65% in size. Particulars: recombinant GPX4, GR-coupled NADPH fluorescence, 15 min; series mostly up to 50 µM; activity change, negative = inhibition: at the top concentration. An excerpt:
Assay Provider: Elias S.J. Arner MD PhD.
Department of Medical Biochemistry and Biophysics
Karolinska Institutet, Solna, Stockholm, Sweden
Selenoprotein glutathione peroxidases (GPX), like the ubiquitously expressed GPX1 and the ferroptosis modulator GPX4, enact their antioxidant activities by reducing hydroperoxides using glutathione. […] GPX1 and GPX4 inhibitors have thus shown promise as anti-cancer agents. Existing inhibitors are often promiscuous, or modulate GPX activity only indirectly, so novel direct inhibitors identified through screening against GPX1 and GPX4 could be valuable. Here, we developed optimized glutathione reductase (GR)-coupled GPX assays for the biochemical high-throughput screen (HTS) of almost 12,000 compounds with known mechanisms of action. Initial hits were triaged using a GR counter-screen, assessed for isoform specificity using a separate GPX2 assay, and were assessed for general selenocysteine-targeting activity using a thioredoxin reductase (TXNRD1) assay. With this suite of assays, we identified novel GPX1/GPX2- and GPX4-specific inhibitors and can here present a validated pipeline for future discovery research for selenoprotein-targeting agents.
SEQUENCE No. (e.g., 1, 2, 3, etc.); […] (e.g., Cells, Incubation, Reagent, etc.); VALUE; DESCRIPTION.
1; Reagent 1; 3 uL; 333.33 nM GPx4 enzyme or no enzyme control in 1536-well, black, solid Greiner assay plate.
2; Compound; 25 nL; Kalypsis pin tool (Wako USA) equipped with a 1536-well pin head.
3; Incubation; 30 min; room temperature.
4; Reagent 2; 1 uL; 500 nM GR, 5 mM GSH, 2.5 mM NADPH solution
5; Reagent 3; 1 uL; 2.5 mM CHP in 50% EtOH.
6; Detection; Fluorescence; ViewLux microplate reader, excitation 340 nm and emission 450 nm.
7; Incubation; 15 min; room temperature.
8; Detection; Fluorescence; ViewLux microplate reader, excitation 340 nm and emission 450 nm.
NOTES (numbers refer to Sequence numbers above)
1. 3 µL of 333.33 nM GPX4 and 0.016% BSA in assay buffer (50 mM Tris-HCl, 2 mM EDTA (pH 7.5), 150 mM NaCl) was added to columns 3-48 of 1536-well plates using a BioRAPTR Flying Reagent Dispenser (Let's Go Robotics (LGR), Carlsbad, CA). A no-enzyme control (0.01% BSA in TES assay buffer) was added to columns 1-2.
2. 25 nL, library and DMSO controls were added to each well with a pin tool (Kalypsys).
3. The assay plates were incubated for 30 minutes at room temperature.
4. 1 µL of master mix (500 nM glutathione reductase (GR), 5 mM reduced glutathione (GSH), 2.5 mM NADPH in assay buffer) was added.
5. 1 µL of cumene hydroperoxide (CHP) ([2.5 mM] in 50% EtOH) was then added within 5 minutes to initiate the reaction. Final concentrations were: 200 nM GPX4, 1 mM GSH, 0.5 mM CHP, 0.5 mM NADPH, 100 nM GR, 0.01% BSA.
6. Initial fluorescence readout (t=0) at 340/450 nm was measured using a ViewLux multimodal detector (PerkinElmer, Waltham, MA).
8. Endpoint fluorescence readout (t=15) at 340/450 nm was measured 15 min after room temperature incubation.
For orientation: qHTS replaces the single test concentration by a dilution series.
For the molecule `C/C=C(/C)C(=O)O[C@H]1C=C(C)C[C@H](OC(=O)c2ccc(O)cc2)C2[C@](O)(C(C)C)CC[C@@]21C` (stereo not given in full), the “activity change, negative = inhibition” value was -22% [at 15.3 µM].
Consider `C/C=C(\C)C(=O)O[C@H]1[C@@H](O[C@]2(COC(=O)CC(C)C)O[C@H](COC(=O)C(C)C)[C@@H](OC(C)=O)[C@@H]2O)O[C@H](COC(C)=O)[C@@H](O)[C@@H]1O`, for which the “activity change, negative = inhibition” value was -13.5% [at 15.3 µM].
`CC(C)[C@@H](C)/C=C/[C@@H](C)[C@H]1CC[C@H]2C3=CC=C4C[C@@H](O)CC[C@]4(C)[C@H]3CC[C@]12C`: the “activity change, negative = inhibition” value is 16.5% [at 27.8 µM].
In the case of `CC(c1c[nH]c2ccccc12)C(O)C(=O)O` (stereo not given), the outcome was inactive.
Turning to `C[C@@H]1CC[C@H]2C(C)(C)[C@H](O)[C@H](O)C[C@]2(C)[C@@]12Cc1c(O)cc3c(c1O2)CNC3=O`, the “activity change, negative = inhibition” value was 0.0387% [at 27.8 µM].
As to `CCCOc1ccn2c(C(C)=O)cc(-c3ccccc3S(C)(=O)=O)c2c1`, the Potency entry is “inactive”.
Turning to `COc1ccc2c(c1O)OC[C@H]1c3ccc(O)cc3O[C@@H]21`, the outcome was inactive.
The same measure, in the same setting: next, `CO[C@H]1C=C2C(CC[C@H](O[C@@H]3O[C@H](CO)[C@@H](O)[C@@H](O)[C@H]3O)C2(C)C)[C@]2(C)CC[C@]3(C)C([C@H](C)C(O)C(C=C(C)C)O[C@@H]4O[C@H](CO)[C@@H](O)[C@@H](O)[C@H]4O)CC[C@@]3(C)C12` (stereo not given in full): “inactive [at 15.3 µM]”.
Regarding `CC1CCC2C(C)(C)C(O)CCC2(C)C12Cc1c(O)cc3c(c1O2)C(N)=NC3` (stereo not given), the “activity change, negative = inhibition” value is -19.5% [at 27.8 µM].
Take `C[C@]12CCC(=O)C=C1[C@@H](O)C[C@@H]1[C@@H]2[C@@H](O)C[C@@]2(C)[C@H]1CC[C@]2(O)C(=O)CO`: the result was inactive.
For the molecule `CC(=O)N(O)CCCCCN1C(=O)CCC1=O`, the “activity change, negative = inhibition” value was -1.71%.
`O=C1NC(=Nc2ccccc2F)S/C1=C\c1ccc(C(=O)O)cc1`: the “activity change, negative = inhibition” value was -5.77%.
As for `OC[C@H]1O[C@@H](n2cnc3c2NC=NC[C@H]3O)C[C@@H]1O`, the Potency result was “inactive”.
As for `CC(C)CC(=O)OC[C@H]1O[C@@](COC(=O)CC(C)C)(O[C@H]2O[C@H](CO)[C@@H](O)[C@H](O)[C@H]2OC(=O)CC(C)C)[C@@H](OC(=O)CC(C)C)[C@@H]1O`, the “activity change, negative = inhibition” value was -15.9% [at 15.3 µM].
Take `Cn1ccnc1CCOC(c1cc2nccc(C(=O)O)c2[nH]1)c1ccccc1Cl` (stereo not given): the “activity change, negative = inhibition” value is -3.98%.
Regarding `CC(=O)O[C@@]1(C)C[C@@H](O)[C@]2(O)C=CO[C@@H](O[C@@H]3O[C@H](CO)[C@@H](O)[C@H](O)[C@H]3O)[C@@H]21`, the “outcome” value is “inactive [at 27.8 µM]”.
As for `OC[C@H]1O[C@@H](OC(CCCCc2ccc(O)cc2)CCc2ccc(O)cc2)[C@H](O[C@@H]2OC[C@](O)(CO)[C@H]2O)[C@@H](O)[C@@H]1O` (stereo not given in full), the “activity change, negative = inhibition” value was 1.38% [at 15.3 µM].
As to `CC1(C)CC[C@]2(C(=O)O)CC[C@]3(C)C(=CCC4[C@@]5(C)CCC(O[C@@H]6OC[C@H](O)[C@H](O)[C@H]6O[C@@H]6O[C@H](CO)[C@@H](O)[C@H](O)[C@H]6O)[C@@](C)(CO)C5CC[C@]43C)[C@@H]2C1` (stereo not given in full), the “activity change, negative = inhibition” value is -17.4% [at 15.3 µM].
With `CC1=C(CC(=O)O)c2cc(F)ccc2C1=Cc1ccc(S(C)(=O)=O)cc1`, the “activity change, negative = inhibition” value was -3.43%.
For the molecule `CC1CCCC2OC2C(=O)c2c(O)cc(O)cc2CC(=O)O1` (stereo not given), the “activity change, negative = inhibition” value was -4.01%.
Take `CC(=O)N(CC(C)C(=O)O)c1c(I)cc(I)c(N)c1I` (stereo not given): the “activity change, negative = inhibition” value is -27.5%.
On to `CCC[C@@H]1C[C@@H](C(=O)N[C@H](C(C)Cl)[C@H]2O[C@H](SC)[C@H](O)[C@@H](O)[C@H]2O)N(C)C1` (stereo not given in full), for which the “activity change, negative = inhibition” value was 3.68%.
`COc1cc(C)c(C(=O)O[C@H]2[C@@H](O)[C@H](n3ccc(=O)[nH]c3=O)O[C@@H]2CO)c(OC)c1`: the “activity change, negative = inhibition” value is -0.619% [at 27.8 µM].
For `CO[C@@H]1COCC[C@@H]1N[C@@H]1CC[C@@](C(=O)N2CCc3ncc(C(F)(F)F)cc3C2)(C(C)C)C1`, the “outcome” value is “inactive [at 15.3 µM]”.
With `O=c1ccn([C@@H]2O[C@H](CO)[C@@H](O)[C@H]2O)c(=O)[nH]1`, the “activity change, negative = inhibition” value is 0.171%.
With `CC(C)CC1(C(=O)OCc2ccc(O[C@@H]3O[C@H](CO)[C@@H](O)[C@H](O)[C@H]3O)cc2)CC(=O)OC(C(=O)O)CC(=O)OCC2OC(O1)C(OC(=O)/C=C/c1ccc(O)cc1)C(O)C2O` (stereo not given in full), the “activity change, negative = inhibition” value is -6.64% [at 15.3 µM].
`COc1cc(COC2OC(CO)C(O)C(O)C2O)cc(OC)c1O` (stereo not given): the “outcome” value was “inactive [at 27.8 µM]”.
With `OCC1OC(Oc2cc(O)c3c(c2)OC(c2ccc(O)cc2)C(O)C3)C(O)C1O` (stereo not given), the “activity change, negative = inhibition” value is 0.126% [at 27.8 µM].
Same read-out and setting: next, `C=C1CC23CC1(O)CCC2C1=CC2OC(=O)C(C)(C2O)C1C3C(=O)O` (stereo not given): -1.01% [at 27.8 µM]; `COc1cc(/C=C/C(=O)OC2CC(OC(C)=O)C(OC(C)=O)C3C2CCC2C(=O)OC(c4ccoc4)CC23C)ccc1O[C@@H]1O[C@H](CO)[C@@H](O)[C@H](O)[C@H]1O` (stereo not given in full): -13.2% [at 15.3 µM]; `CC1(C)CC[C@]2(C(=O)O[C@@H]3O[C@H](CO)[C@@H](O)[C@H](O)[C@H]3O)CC[C@]3(C)C(=CCC4[C@@]5(C)C[C@@H](O)[C@H](O)C(CO)(CO)C5CC[C@]43C)C2[C@@H]1O` (stereo not given in full): 4.27% [at 15.3 µM].
The same measure, in the same setting: the same measure for `C[C@]1(O)CC[C@@H]2C(C(=O)O)=CO[C@@H](O[C@@H]3O[C@H](COC(=O)c4ccc(O)cc4)[C@@H](O)[C@H](O)[C@H]3O)[C@@H]21`: -9.58% [at 27.8 µM].
`Nc1ncnc2c1ncn2[C@H]1CCCO1`: the “activity change, negative = inhibition” value was 10.9%.
`C[C@@H]1C/C=C/C=C\C=C\C=C\[C@H](O[C@@H]2O[C@H](C)[C@@H](O)[C@H](N)[C@@H]2O)C[C@@H]2O[C@](O)(C[C@@H](O)C[C@H]3O[C@@H]3/C=C/C(=O)O1)C[C@H](O)[C@H]2C(=O)O`: the “activity change, negative = inhibition” value was 0.598% [at 15.3 µM].
In the case of `CC(NCc1ccc(OCc2cccc(F)c2)cc1)C(N)=O` (stereo not given), the “activity change, negative = inhibition” value is 14.9%.
For `COc1cc([C@H]2OC[C@]3(OC(C)=O)[C@@H](c4ccc(O[C@@H]5O[C@H](CO)[C@@H](O)[C@H](O)[C@H]5O)c(OC)c4)OC[C@H]23)ccc1O`, the “activity change, negative = inhibition” value is -0.736% [at 15.3 µM].
Consider `c1ccc(Cc2ncc3c(n2)CCNCC3)cc1`, for which the “activity change, negative = inhibition” value is -0.333%.
Turning to `CC(=O)O[C@H]1CC[C@@]2(CI)C(=CC[C@@H]3[C@@H]2CC[C@]2(C)[C@@H]([C@H](C)CCCC(C)C)CC[C@@H]32)C1`, the activity change, negative = inhibition was 1.73% [at 9.73 µM].
Turning to `C[C@@H]1O[C@@H](O[C@H]2[C@H](OC(=O)[C@]34CCC(C)(C)C[C@H]3C3=CCC5[C@@]6(C)CC[C@H](O[C@@H]7O[C@H](CO[C@@H]8OC[C@H](O)[C@H](O)[C@H]8O)[C@@H](O)[C@H](O)[C@H]7O)C(C)(C)C6CC[C@@]5(C)[C@]3(C)C[C@H]4O)OC[C@@H](O)[C@@H]2O)[C@H](O)[C@H](O)[C@H]1O[C@@H]1OC[C@H](O)[C@H](O[C@@H]2OC[C@@H](O)[C@H](O)[C@H]2O)[C@H]1O` (stereo not given in full), the activity change, negative = inhibition was -4.93% [at 9.73 µM].
In the case of `N[C@H]1C[C@H]1c1ccc(-c2cccc(O)c2)cc1`, the Potency entry was “inactive”.

Source of the values: PubChem BioAssay (NCATS).
